Screens as filed in PubChem BioAssay.
Pol iota inh = qHTS for Inhibitors of Polymerase Iota; DNA polymerase iota (Homo sapiens), Q9UNA4; Pol iota fluorescent replication assay, 10 min; Potency, µM (series often up to 115 µM), most hits filed as inhibitors; hit rate 1% among 390,000; AID 588590, 2011
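Pol iota at 10 nM preincubated 15 min with compounds at room temperature; reaction started with fluorescent substrate, 50 nM final. Fluorescence read kinetically at 0 and 10 min; buffer-only wells as negative control.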
WRN helicase inh = qHTS for Inhibitors of WRN Helicase; Bifunctional 3'-5' exonuclease/ATP-dependent helicase WRN (Homo sapiens), Q14191; WRN helicase unwinding, fluorescent forked duplex, kinetic; Potency, µM (series often up to 114 µM), most hits filed as inhibitors; hit rate 0.46% among 360,000; note: nearly all actives have a fitted effect of over 55% in size
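Fluorescence dequenching readout, ex 525 nm/em 598 nm, kinetic mode: forked duplex DNA (100 nM final) with adjacent fluorophore and quencher unwound by WRN (20 nM final) with 2 mM ATP. Compound preincubation 15 min, room temperature.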
FEN1 inhibitor = qHTS Assay for the Inhibitors of Human Flap endonuclease 1 (FEN1); P39748; hit rate 0.35% among 390,000; Potency, µM (series often up to 114 µM), usual class: inhibitors; Recombinant FEN1 flap cleavage, fluorescence, 15 min; note: nearly all actives have a fitted effect of over 65% in size
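Nuclease activity of 10 nM FEN1 was measured after 15 min of room-temperature exposure to titrated compounds, by adding 50 nM flap substrate and reading plates at 0 and 15 min.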
Pol eta inh = qHTS for Inhibitors of Polymerase Eta; recombinant Pol eta, fluorescent DNA replication assay; hit rate 1.2% among 390,000; Potency, µM (titrated, usually from 114 µM), actives largely listed as inhibitors; AID 588591, 2011
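Pol eta at 10 nM preincubated with compounds 15 min at room temperature; reaction started with fluorescent substrate (50 nM final) and read kinetically at 0 and 10 min.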
POLB inh = qHTS Assay for Inhibitors of DNA Polymerase Beta. Potency, µM (top dose mostly 114 µM), hits mostly inhibitors. Pol beta primer extension/strand displacement, fluorescence kinetic. P06746. hit rate 1.3% among 340,000
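Preincubation: enzyme (10 nM) with compound, 15 min, RT. Reaction: substrate added to 50 nM final. Reads: 0 and 10 min. Analysis: normalized, Hill fit.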
POLK inh = qHTS for Inhibitors of Polymerase Kappa | Potency, µM (series often up to 107 µM), most hits filed as inhibitors | hit rate 0.53% among 400,000 | DNA polymerase kappa (Homo sapiens), Q9UBT6 | purified Pol kappa, fluorescent DNA synthesis assay, 10 min | AID 588579, 2011
Target sequence (Q9UBT6 whole entry, looked up): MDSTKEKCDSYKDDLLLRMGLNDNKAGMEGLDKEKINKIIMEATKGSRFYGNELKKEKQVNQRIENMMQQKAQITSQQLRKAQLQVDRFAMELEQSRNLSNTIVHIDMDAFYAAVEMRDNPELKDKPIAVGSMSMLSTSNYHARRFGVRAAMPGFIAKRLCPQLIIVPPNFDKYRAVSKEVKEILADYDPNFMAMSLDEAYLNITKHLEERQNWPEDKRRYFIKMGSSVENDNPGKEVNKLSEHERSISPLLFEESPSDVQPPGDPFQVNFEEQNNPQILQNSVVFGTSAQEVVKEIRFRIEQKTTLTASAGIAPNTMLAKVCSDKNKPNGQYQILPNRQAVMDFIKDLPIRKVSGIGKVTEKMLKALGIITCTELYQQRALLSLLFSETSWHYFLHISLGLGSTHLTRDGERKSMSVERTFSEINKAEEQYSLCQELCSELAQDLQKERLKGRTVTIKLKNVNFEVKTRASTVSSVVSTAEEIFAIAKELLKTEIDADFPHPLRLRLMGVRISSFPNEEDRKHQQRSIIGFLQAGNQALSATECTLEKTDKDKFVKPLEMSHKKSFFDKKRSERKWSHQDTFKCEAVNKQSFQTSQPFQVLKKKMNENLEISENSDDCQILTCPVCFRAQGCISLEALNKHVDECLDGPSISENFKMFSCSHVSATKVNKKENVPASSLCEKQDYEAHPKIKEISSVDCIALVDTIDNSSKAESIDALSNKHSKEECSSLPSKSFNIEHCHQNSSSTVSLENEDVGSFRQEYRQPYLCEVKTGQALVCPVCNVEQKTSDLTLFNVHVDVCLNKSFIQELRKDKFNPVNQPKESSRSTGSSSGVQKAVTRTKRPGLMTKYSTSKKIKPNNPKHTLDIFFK
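First, compounds were pin-transferred onto 10 nM Pol kappa. After 15 min at room temperature, substrate was added to 50 nM final. Fluorescence was then measured kinetically at 0 and 10 min.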
Hits are given with their value; - = inactive; ? = inconclusive; . = no result given; [ ] = another dose, or the depositor's remark. A selection: hits, their analogues and other compounds. The true share with any hit is near 2.4%. Calls come from the whole dose curve; as a rule, active = well fitted curve in the direction sought with a large enough effect; inconclusive = small, poorly fitted or top-dose-only effect, or another doubt; inactive = no such curve, though single readings can be large; an effect the other way counts as inactive or inconclusive.

SMILES | Pol iota inh | WRN helicase inh | FEN1 inhibitor | Pol eta inh | POLB inh | POLK inh
COc1cc(OC)c(NC(=O)CCCn2nc(C)c3sc4ccccc4c3c2=O)cc1Cl | ? | . | 35.5µM | - | 15.8µM | ?
O=C(Nc1ccc(Br)cc1)c1ccc(-n2cnnn2)cc1 | ? | - | - | - | - | -
Cc1ccc(S(=O)(=O)N2CCN(C(=O)c3cc4c(s3)CCCC4)CC2)cc1 | - | - | - | - | . | -
COc1cc(C=O)ccc1OCCOCCOc1c(C)cc(Cl)cc1Cl | - | - | - | - | 10µM | -
COCCCNc1cc(C)nc2ccccc12 | - | - | - | - | - | -
CC[C@H](C)[C@H](NC(=O)[C@@H](NC(=O)[C@@H](CC(=O)NO)Cc1ccccc1)[C@@H](C)CC)C(=O)O | . | . | . | . | . | -
Cc1nn(CC(=O)NCCc2cccs2)c(=O)c2nn(-c3ccccc3)c(C)c12 | 35.5µM | -[11.6 µM] | - | - | ? | -
COc1ccc(OC)c(/C=C2\Cc3ccccc3C2=O)c1 | - | . | - | . | . | -
CCCN(CCC)S(=O)(=O)c1ccc(NC(=O)COc2ccccc2)cc1 | - | - | ? | - | ? | -
Nc1c(N=Nc2ccc(-c3ccc(N=Nc4cc(S(=O)(=O)O)c5ccccc5c4N)cc3)cc2)cc(S(=O)(=O)O)c2ccccc12 | . | . | . | . | . | 1.1µM
Cc1sc(N)nc1-c1cccc([N+](=O)[O-])c1 | - | . | - | . | . | -
O=C(/C=C\c1ccco1)Nc1cc([N+](=O)[O-])ccc1F | - | - | - | - | - | -
Cc1ccccc1Cn1c2ccccc2c2cnn(CC(=O)NCCCc3ccccc3)c(=O)c21 | - | . | - | - | - | -
CCSc1nc(N)c(NC(=O)c2ccc(Br)o2)c(=O)[nH]1 | - | - | - | - | - | -
CN(C)c1ccc(/C=C/c2ccnc3ccccc23)cc1O | - | . | - | . | . | -
COc1ccccc1CCC(=O)OCC(=O)N1c2ccccc2NC(=O)C1(C)C | 79µM | - | - | - | . | -
NS(=O)(=O)c1ccc(N/N=C/c2ccccc2C(=O)O)c([N+](=O)[O-])c1 | - | - | - | - | - | -
Cc1ccc(C(C[N+](=O)[O-])Sc2ccc(N)cc2)cc1 (configuration not stated) | - | 44.7µM | - | - | - | -
CC(=O)c1ccc(N2CCN(C(=O)COc3ccc4c(c3)CCC4)CC2)cc1 | 79µM | - | - | 56µM | 10µM | ?
COc1ccc(NC(=O)c2c(NCc3cccs3)sc3c2CCCC3)cc1 | - | . | - | - | - | -
O=C(/C=C/c1ccco1)NCc1ccco1 | ? | - | - | ? | 10µM | -
Oc1c(Br)cc(Br)cc1CNc1cccc2cccnc12 | ? | -[11.6 µM] | ? | - | 44.7µM | ?
CCOC(=O)c1c(NC(=O)COC(=O)c2ccc(NC(=O)CC#N)cc2)sc(C(=O)NC)c1C | ? | ? | ? | 10µM | . | ?
CN(c1ccccc1)S(=O)(=O)c1nnc(NC(=O)COc2ccccc2)s1 | 79µM | -[11.6 µM] | - | ? | ? | -
Cc1ccccc1OCC(=O)NC(Cc1c[nH]c2ccccc12)C(=O)O (configuration not stated) | - | - | - | - | - | -
SMILES | Pol iota inh | WRN helicase inh | FEN1 inhibitor | Pol eta inh | POLB inh | POLK inh
CCOc1ccc(-c2ccc(/C=C3/C(=N)N4C=CSC4=NC3=O)o2)c([N+](=O)[O-])c1 | - | - | - | ? | - | -
Cc1cc2oc(C(=O)NCCc3ccc(S(N)(=O)=O)cc3)c(C)c2cc1C | 25µM | - | ? | - | 5.6µM | -
COc1cc2c(NC3CCN(C)CC3)nc(N3CCCCC3)nc2cc1OCCCN(C)C | 39.8µM | . | 25.1µM | . | . | ?
COc1cc(OC)cc(-c2cc3nc(C)c(CCC(=O)O)c(=O)n3[nH]2)c1 | - | - | - | - | - | -
O=C(CN1C(=O)S/C(=C\c2ccccn2)C1=O)Nc1ccccc1 | - | - | - | - | - | -
COc1ccc(-c2nc3c(c(SCC(=O)N4CCOCC4)n2)Cc2c(CO)cnc(C)c2O3)cc1 | - | - | - | - | - | -
O=C(Cc1ccc(S(=O)(=O)N2CCOCC2)s1)Nc1ccc(N2CCOCC2)cc1 | - | - | - | - | 31.6µM | -
CN(C)/[N+]([O-])=N/Oc1ccc([N+](=O)[O-])cc1C(F)(F)F | - | . | - | . | . | -
CCCCN(CCCN)c1ccc(Br)cn1 | - | . | - | . | . | -
COC(=O)C1=C(C)N(CCCC(=O)O)C(=O)NC1c1cc2c(cc1[N+](=O)[O-])OCO2 (configuration not stated) | 12.6µM | - | ? | 50.1µM | 10µM | 44.7µM
Cc1ccc(S(=O)(=O)N(C(=O)c2ccco2)c2cc3sc(=O)oc3c3ccccc23)cc1 | ? | 56µM | - | - | - | -
Cc1cc(C)c2c(CC(=O)Nc3ccc(S(=O)(=O)N4CCCC(C)C4)cc3)coc2c1 (configuration not stated) | - | . | - | ? | - | -
O=C(Cc1ccc(Cl)cc1)Nc1cccc(C(=O)Nc2ccccc2C(=O)O)c1 | - | 89.1µM | - | ? | - | -
CCCC(=O)OCCNc1cc(Sc2nc3ccccc3[nH]2)c2nonc2c1[N+](=O)[O-] | ? | 40µM | ? | ? | - | -
CCOC(=O)c1c(C)[nH]c(=S)c(C#N)c1-c1ccc(Cl)cc1 | 79.4µM | - | - | - | - | -
CC(=O)N=c1sc2ccccc2n1C | - | - | - | - | - | -
Oc1ccc(NCc2cccc(OCc3ccc(F)cc3)c2)cc1 | 22µM | - | ? | - | - | -
O=C(/C=C/c1ccc(O)c(O)c1)c1ccc(S(=O)(=O)N2CCCCCC2)cc1 | ? | ? | - | 7.9µM | ? | -
Cc1cc(=O)c2c(C)ccc(C)c2[nH]1 | - | - | - | - | - | -
COc1cc(C=O)ccc1OCCOCCOc1ccc(Cl)cc1Cl | - | - | - | - | . | -
COC(=O)c1c(NC(=O)COC(=O)[C@@H](NS(=O)(=O)c2cccc(Cl)c2)C(C)C)sc2c1CCC2 | - | - | - | - | - | -
CCCc1ccc(OCc2nc(-c3ccc(NC(=O)c4ccco4)cc3)no2)cc1 | ? | - | - | - | 35µM | -
NC(=S)N=Nc1c(O)cc(O)c2[nH]c(=O)ccc12 | 3.2µM | 16µM | 13µM | 1.8µM | . | ?
Cc1ccc(S(=O)(=O)N[C@@H](CO)C(=O)N[C@@H](Cc2ccc(O)cc2)C(=O)O)cc1 | - | - | - | - | - | -
CCc1nnc(NC(=O)c2c(-c3ccccc3)noc2C)s1 | - | - | - | - | - | -
O=C(COc1ccc2ccccc2c1)N1c2ccccc2Sc2ccccc21 | - | - | - | - | - | -
O=S(=O)(Nc1nc2ccccc2nc1Nc1cccc(S(=O)(=O)N2CCCCC2)c1)c1ccccc1 | ? | - | - | 89.1µM | ? | -
